A selection: hits, their analogues and other compounds. The true share with any hit is near 2.2%.
aSyn 5UTR inh: MLPCN primary screen, SNCA 5' untranslated region | inhibition, % (tested at 7.5 µM) | alpha-synuclein 5'UTR reporter, inhibitor activity | actives 0.82% (n = 300,000) | AID 1813; in the data active = inhibition above about 60%;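 also: H4 neuroglioblastoma cells stably carrying SNCA 5'UTR luciferase fusion; 0% = DMSO wells and 100% = positive control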
BaF3 tox: counter-screen for JAK2V617F inhibitors: parental Ba/F3 viability inhibitors. CellTiter-Glo ATP luminescence. inhibition, % at 5.6 µM. actives 1.1% (n = 220,000);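 active = inhibition above a per-campaign cutoff, the mean inhibition of all tested compounds plus 3 SD, cut at about 27% in these data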;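 also: 0% = DMSO wells and 100% = JAK Inhibitor I control wells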
APP transl inh: APP translation inhibition; inhibition, % at 2 µM; SH-SY5Y APP 5'UTR-luciferase reporter, luminescence; actives 0.82% (n = 190,000);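 active = inhibition above a set limit, derived from the sample mean plus 3 SD, cut at about 45% in these data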
KLF5 inh: kruppel-like factor 5 inhibition | DLD-1 KLF5 promoter-luciferase reporter, luminescence | inhibition, % at 5 µM | actives 0.23% (n = 290,000);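 active = inhibition above a per-plate limit of that plate's mean compound inhibition plus 3 SD, cut at about 60% in these data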;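 also: 0% = DMSO wells and 100% = LY294002 at 200 µM; higher means less KLF5 promoter-driven luciferase light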
IEC-6 cytotox: kills IEC-6 intestinal cells in KLF5 counter-screen; IEC-6 cytotoxicity, luminescence viability; inhibition, % at 5 µM; actives 0.78% (n = 290,000); in the data active = inhibition above about 22%;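 also: 0% = plate median of test compound wells and 100% = cytotoxic reference compound wells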
Ba/F3 V617F tox: lowers viability of Ba/F3 cells expressing EpoR and JAK2V617F; ATP luminescence; inhibition, % at 5.6 µM; actives 1.1% (n = 220,000);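 active = inhibition above the campaign mean plus 3 SD over all tested compounds, cut at about 24% in these data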;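 also: cytokine-independent growth of Ba/F3 cells driven by EpoR plus mutant JAK2; 0% = DMSO-treated cells and 100% = JAK inhibitor I control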
* = called active by the depositor; nt = no result given.

SMILES	aSyn 5UTR inh	BaF3 tox	APP transl inh	KLF5 inh	IEC-6 cytotox	Ba/F3 V617F tox
CC(C)c1nnc(SCC(=O)NC2CCCC2)n1C	1.2	nt	nt	10.6	3.6	nt
COc1cc(Cn2c(-c3nonc3N)nc3ccccc32)ccc1C	96.2*	2.7	89.6*	0.8	9.7	1.4
Cc1ccc(OCCn2cnc3cc([N+](=O)[O-])ccc3c2=O)cc1	2.1	5.1	-8.0	2.2	12.0	2.0
Cc1oc2c(C)c3oc(=O)c(CCC(=O)N4CCC(C(=O)NCCC(=O)O)(c5ccccc5)CC4)c(C)c3cc2c1C	-8.6	nt	nt	-2.7	0.5	nt
Cc1ccc(-n2c(=O)[nH]c3ncccc3c2=O)cc1	-5.9	6.3	-8.3	0.2	5.4	1.8
O=C(N/N=C\c1c(O)ccc2ccccc12)c1ccc(Cn2cccn2)o1	91.7*	7.1	62.6*	14.7	7.3	9.8
CC(C)Cc1cc(C(C)(C)C)ccc1OC(=S)N(C)C	4.1	nt	nt	-27.9	3.9	nt
Oc1c(C(c2ccccc2Cl)N2CCCC2)ccc2cccnc12 (centres undefined)	97.3*	68.4*	7.2	73.3*	12.3	82.7*
CCN(CC)CCCNC(=S)N1CCN(c2nc(-c3ccc(F)cc3)cs2)CC1	132.8*	nt	nt	-10.2	8.6	nt
N=c1ccn(Cc2ccc(Cl)c(Cl)c2)cc1	29.6	75.5*	-15.2	1.5	6.0	89.0*
CC(=O)c1cccc(NC(=O)CN2C(=O)COc3ccc(S(=O)(=O)N4CCOCC4)cc32)c1	73.0*	nt	nt	-1.3	3.2	nt
N=c1ccn(Cc2cccc(Cl)c2)cc1	34.4	66.0*	-5.7	5.8	5.3	88.0*
CCOC(=O)c1c(NC(=O)CC)sc2c1CCN(Cc1ccccc1)C2	-2.8	nt	nt	-27.7	2.3	nt
COc1cc2c(cc1OC)CN(CC(=O)Nc1cccc(C(F)(F)F)c1)CC2	15.6	nt	nt	-34.1	-0.1	nt
CC(C)(C)Nc1nc(C(N)=O)nc(N2CCOCC2)n1	10.2	1.4	60.0*	-48.3	8.6	-1.4
Cc1cc(C(=O)CN2C(=O)c3ccccc3S2(=O)=O)c(C)n1-c1ccccc1	120.1*	5.6	35.0	3.0	-2.0	0.6
CC(=O)c1ccc(OC(C)C)c(CC(C(N)=O)C(N)=O)c1	-3.7	4.8	46.0*	-45.2	-2.8	0.6
CCCCCCCC(=O)Nc1ccc(C(=O)N/N=C/c2cccc([N+](=O)[O-])c2)cc1	76.2*	2.4	-0.4	-18.4	-4.9	0.1
COc1cc(/C=N/NC(N)=S)ccc1OC(=O)c1ccc(C)cc1	-33.9	1.9	-6.4	-30.1	-1.8	-1.3
COc1cccc(C2CC(=O)Nc3cc4c(cc32)CCC4)c1 (centres undefined)	84.2*	45.0*	56.7*	42.8	46.5*	37.9*
O=C(O)c1ccccc1Nc1ccc([N+](=O)[O-])cc1	0.5	44.3*	-2.5	-1.2	20.3	44.7*
Cc1ccccc1C(=O)Nc1cccc(N)c1	-28.2	4.3	56.0*	-31.6	4.3	0.4
COc1cc2c(cc1OC)CN(C(=S)Nc1ccccc1)CC2	-3.6	33.1*	-7.4	-10.1	-3.1	4.2
O=C(CS(=O)(=O)c1ccccc1)NCc1ccccc1	11.6	nt	nt	-39.6	-6.9	nt
O=C(Nc1ccc2c(c1)S(=O)(=O)N=C1CCCCCN12)c1ccccc1Cl	-19.5	10.2	1.0	-22.9	-3.9	6.6
SMILES	aSyn 5UTR inh	BaF3 tox	APP transl inh	KLF5 inh	IEC-6 cytotox	Ba/F3 V617F tox
COc1cc(C(=O)NCC2CCCO2)ccc1OCc1ccccc1Cl (centres undefined)	7.9	nt	nt	-36.3	4.0	nt
CCOc1ccc(S(=O)(=O)NC(C)C(=O)NCc2cccnc2)cc1 (centres undefined)	1.3	nt	nt	-4.8	0.6	nt
COc1ccc(C2=NNC(=O)CC2)cc1	6.6	-1.7	-5.0	-0.2	2.4	-3.2
CCOc1ccc(C(C(=O)NC2CCCCC2)N(C(=O)c2csnn2)C2CC2)cc1 (centres undefined)	7.4	nt	nt	1.4	2.3	nt
CCc1cccc(CC)c1-n1c(-c2cccnc2)n[nH]c1=S	4.1	3.9	-12.5	-34.0	-3.1	0.7
COC(=O)c1ccc2c(c1)C(=O)/C(=C/c1ccc(O)cc1)O2	-118.2	5.1	-8.2	-3.4	2.6	2.1
CC(C)(C)c1cc(C(=O)N/N=C/c2ccccc2O)n(-c2ccccc2)n1	62.4*	0.5	66.0*	-12.3	-0.1	-5.1
CCOC(=O)CNC(=O)Cn1cnc2c(nnn2-c2ccc(F)cc2)c1=O	1.4	95.8*	-5.8	5.8	1.5	-3.7
Cc1ccc(S(=O)(=O)NCc2ccncc2)cc1C	-2.9	75.1*	-3.2	-18.2	11.1	48.0*
Cc1cnc(NC(=O)c2cc3c(s2)CCCC3)s1	65.4*	1.7	-172.9	12.9	5.7	-1.5
CCc1ccc(/C=N/NC(=O)c2cc(C3CC3)nc3ccc(Br)cc23)s1	48.6	2.3	71.8*	-35.4	-2.0	-0.5
COc1ccccc1N=C(C)C1=C(O)CC(c2ccccc2)CC1=O (centres undefined)	121.7*	9.9	91.6*	-6.3	-6.7	6.7
CCOC(=O)Cc1nc(-c2ccc(Cl)cc2)n[nH]1	-31.7	8.2	-3.5	-19.7	0.4	0.8
COc1ccc(C(=O)Nc2ccc3c(c2)C(=O)N(C)C3=O)cc1OC	-38.2	nt	nt	-85.2	3.6	nt
O=C(CSc1ccccc1)N1CCN(c2ccc(F)cc2)CC1	-23.3	nt	nt	nt	nt	nt
COc1ccccc1N1C(N)=NC(N)=NC1(C)C	-0.1	16.6	-3.6	-13.7	-0.4	20.4
O=C(O)CSc1ncnc2sc3c(c12)CCCC3	-7.8	89.8*	-12.7	-19.9	2.2	-1.1
CC[n+]1c(/C=C2\C=C(C)CC(C)(C)C2)sc2ccccc21	-47.3	60.1*	11.2	-35.8	-0.8	56.2*
Cc1c(NC(=O)CC(=O)Nc2c(C)n(C)n(-c3ccccc3)c2=O)c(=O)n(-c2ccccc2)n1C	23.5	3.9	2.6	14.7	1.9	-1.8
NS(=O)(=O)c1ccc(-c2ccc(/C=N/NC(=O)c3ccc([N+](=O)[O-])cc3)o2)cc1	-11.8	49.7*	nt	6.2	3.8	-0.7
c1ccc2[nH]c(NCc3ccc4c(c3)OCO4)nc2c1	-179.5	2.9	-75.4	-116.2	4.3	-0.1
Cc1ccc(C)c(NC(=O)CCc2nnc3ccc(N4CCCCC4)nn23)c1	-4.6	nt	nt	-33.9	0.9	nt
CCC(NC(=S)NC1CCCCC1)c1ccc(C(C)C)cc1 (centres undefined)	-2.3	nt	nt	-8.0	-6.2	nt
O=S(=O)(c1cc(Cl)ccc1Cl)N1CCc2ccccc21	-5.5	nt	nt	-32.9	7.6	nt
O=C(NC(=S)NNC(=O)c1ccccc1O)c1cccs1	-38.0	nt	nt	-4.0	-11.2	nt
Cc1ccc(Nc2c(-c3ccccn3)nc3cc(C)ccn23)cc1	34.7	0.4	59.8*	7.0	11.1	1.0
COc1ccccc1-n1cnc2cc(NCc3ccccc3O)ccc21	-26.0	2.3	nt	-18.0	1.2	1.6
